Test results taken from PubChem BioAssay (NCATS).
The source made the active and inactive calls. Calls follow the shape of the dose curve; as a rule, active = well fitted curve in the direction sought with a large enough effect (not every such curve was filed as active); inconclusive = small, poorly fitted or top-dose-only effect, or effect the other way, or another doubt; inactive = no such curve, though single readings can be large or run the other way.

These molecules were tested against Pyruvate kinase PKM (Homo sapiens) (UniProt P14618) (assay: qHTS Assay for Activators of Human Muscle Pyruvate Kinase (AID 954)). Conditions: purified human muscle pyruvate kinase, luciferase-coupled luminescence, 1 h; series mostly up to 57.5 µM.
Sequence of Pyruvate kinase PKM (Homo sapiens) (P14618 whole entry, looked up): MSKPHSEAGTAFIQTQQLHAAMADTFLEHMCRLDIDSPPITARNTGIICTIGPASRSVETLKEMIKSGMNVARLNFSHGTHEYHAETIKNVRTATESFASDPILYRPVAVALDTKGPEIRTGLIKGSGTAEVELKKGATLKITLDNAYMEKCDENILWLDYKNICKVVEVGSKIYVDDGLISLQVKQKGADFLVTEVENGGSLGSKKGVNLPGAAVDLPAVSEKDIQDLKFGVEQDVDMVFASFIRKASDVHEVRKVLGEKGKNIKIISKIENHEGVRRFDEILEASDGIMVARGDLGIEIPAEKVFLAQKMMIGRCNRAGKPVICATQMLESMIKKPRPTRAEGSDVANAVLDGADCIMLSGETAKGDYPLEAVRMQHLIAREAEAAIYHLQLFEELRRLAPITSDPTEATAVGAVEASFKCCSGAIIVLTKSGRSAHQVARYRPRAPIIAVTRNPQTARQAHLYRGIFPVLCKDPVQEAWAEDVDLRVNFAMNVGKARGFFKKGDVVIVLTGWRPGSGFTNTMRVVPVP
Method in brief: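 ATP production by PKM2 detected via luciferase luminescence after 1 h room-temperature reaction (0.1 nM enzyme, PEP at Km 0.5 mM, ADP 0.1 mM, pH 7.2 imidazole buffer). Inhibition scaled to no-enzyme control; activation referenced to 0.3 nM enzyme wells.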
`Nc1cc(Cl)c(NC2=NCCN2)c(Cl)c1` was tested, and the outcome was “inactive”.
In the case of `CC(C)COC(=O)OCN1C(=O)CN(CCN2CC(=O)N(COC(=O)OCC(C)C)C(=O)C2)CC1=O`, the outcome is reported as “inactive”.
For `CN1[C@@H]2CC[C@H]1CC(OC(=O)c1c[nH]c3ccccc13)C2` (some centres not stated), the outcome was “inactive”.
In the case of `C[C@]12CC[C@@H]3c4ccc(O)cc4CC[C@H]3[C@@H]1CC[C@@H]2O`, the outcome is reported as “inactive”.
For `CNCCC=C1c2ccccc2CCc2ccccc21`, the outcome was “inactive”.
In the case of `Oc1cc(O)c2c(c1)O[C@H](c1ccc(O)c(O)c1)[C@H](O)C2`, the outcome is reported as “inactive”.
`C[C@@H]1C(=O)NC2=Nc3cccc(Cl)c3CN21` was tested, and the outcome was “inactive”.
With `N[C@@H](Cc1cnc[nH]1)C(=O)O` the outcome was “inactive”.
With `CN1CCC[C@@H]1c1cccnc1` the outcome was “inactive”.
For `O=C1CCC(c2ccc(-n3ccnc3)cc2)=NN1`, the outcome was “inactive”.
In the case of `CCCC1O[C@@H]2C[C@H]3[C@@H]4CCC5=CC(=O)C=C[C@]5(C)[C@H]4[C@@H](O)C[C@]3(C)[C@]2(C(=O)CO)O1` (some centres not stated), the outcome is reported as “inactive”.
For `COc1cc(NS(C)(=O)=O)ccc1Nc1c2ccccc2nc2ccccc12`, the outcome was “inactive”.
